ULK1 primary: inhibitors of human ULK1 kinase | AlphaScreen Atg13 phosphorylation by ULK1, luminescence | inhibition, % at 5.96 µM | actives 1.9% (n = 30,000) | AID 1259251; in the data active = inhibition above about 43%
Target sequence (O75385 whole entry, looked up): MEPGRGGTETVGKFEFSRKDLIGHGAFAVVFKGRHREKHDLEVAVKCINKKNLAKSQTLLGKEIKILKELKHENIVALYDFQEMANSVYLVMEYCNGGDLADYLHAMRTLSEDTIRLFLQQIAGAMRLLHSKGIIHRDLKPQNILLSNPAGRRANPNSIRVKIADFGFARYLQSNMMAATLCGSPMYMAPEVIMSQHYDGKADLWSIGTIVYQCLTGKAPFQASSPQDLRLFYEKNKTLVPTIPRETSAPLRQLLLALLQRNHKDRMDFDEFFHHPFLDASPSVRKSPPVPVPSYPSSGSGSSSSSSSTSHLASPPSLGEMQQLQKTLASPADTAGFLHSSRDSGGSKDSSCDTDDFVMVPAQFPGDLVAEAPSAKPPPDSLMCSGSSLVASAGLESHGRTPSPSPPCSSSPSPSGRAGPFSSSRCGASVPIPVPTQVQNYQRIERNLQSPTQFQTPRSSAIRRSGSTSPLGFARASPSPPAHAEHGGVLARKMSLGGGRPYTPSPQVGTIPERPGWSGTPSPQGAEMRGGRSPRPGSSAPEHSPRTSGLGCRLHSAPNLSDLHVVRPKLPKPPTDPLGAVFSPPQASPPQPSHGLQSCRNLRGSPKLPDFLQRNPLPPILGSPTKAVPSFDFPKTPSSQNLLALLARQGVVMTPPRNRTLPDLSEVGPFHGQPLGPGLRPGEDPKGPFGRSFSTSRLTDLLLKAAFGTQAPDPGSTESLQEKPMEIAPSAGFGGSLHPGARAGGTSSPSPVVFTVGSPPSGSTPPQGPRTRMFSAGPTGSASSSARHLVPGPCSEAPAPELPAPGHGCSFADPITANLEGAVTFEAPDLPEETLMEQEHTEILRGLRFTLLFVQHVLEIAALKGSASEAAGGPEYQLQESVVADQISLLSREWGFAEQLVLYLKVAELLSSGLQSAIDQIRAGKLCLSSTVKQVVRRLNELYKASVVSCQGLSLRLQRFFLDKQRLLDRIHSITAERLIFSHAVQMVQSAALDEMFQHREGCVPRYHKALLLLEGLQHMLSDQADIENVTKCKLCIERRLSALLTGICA
ASK1 inh: human ASK1 kinase inhibition, primary screen | AlphaScreen MKK6 phosphorylation by ASK1, luminescence | Q99683 | inhibition, % at 7.44 µM | actives 0.99% (n = 22,000); in the data active = inhibition above about 35%
Large screens that a line does not name were inactive. An excerpt weighted towards active compounds, which were near 2.4% of everything screened.

NNCCc1ccccc1	none (no result: ASK1 inh)
CS(=O)(=O)c1ccc(NCCc2ccccc2)cc1	ULK1 primary 68 (no result: ASK1 inh)
O=C1CCCN1CCn1cnc2c(NCc3nc4ccccc4[nH]3)nc(Nc3ccncc3)nc21	none
CCOC(=O)C(C)(N)Cc1ccc(O)c(O)c1 (stereo unspecified)	none (no result: ASK1 inh)
O=S(c1cc(Cl)cc(Cl)c1O)c1cc(Cl)cc(Cl)c1O	none (no result: ASK1 inh)
O=C(NCCN1CCOCC1)c1ccnc(-c2csc3ccccc23)c1	none
CCN(CC)c1cc(-c2ccccc2)nc(-c2ccccn2)n1	none (no result: ASK1 inh)
Cn1cc(-c2nc(Nc3ccc(-n4cnc(N5CCOCC5)n4)cc3)ncc2Br)cn1	ULK1 primary 61
Oc1ccc(CCNc2nc(Nc3ccc4ncccc4c3)nc3c2ncn3-c2ccccc2)cc1	none
OC1CCN(c2ccc(Nc3nccc(-c4cc(F)cc(N5CCOCC5)c4)n3)cc2)CC1	ULK1 primary 45
Cc1cc(NCCO)nc(N2CCN(c3ccccn3)CC2)n1	none
O=C(NCCCN1CCCC1=O)C1CCN(c2ccc(NCc3cccnc3)nn2)CC1	none
O=C1CCCN1CCCNc1ccnc(NCCCN2CCCC2=O)n1	none
CNS(=O)(=O)c1ccccc1Nc1nc(Nc2cc(OC)ccc2OC)ncc1Br	ULK1 primary 64
COc1ccc(-c2cc(C(=O)NCCN(C(C)C)C(C)C)ccn2)cc1	none
O=C(NCCOc1ccccc1)c1cncc(-c2csc3ccccc23)c1	none
CCN(CC)C(=O)C1CCCN(c2nc(NCc3nc4ccccc4[nH]3)c3cc(OC)c(OC)cc3n2)C1 (stereo unspecified)	ULK1 primary 49
O=C(Nc1ccc(N2CCOCC2)cc1)c1ccc2nc(N3CCCC3CO)sc2c1 (stereo unspecified)	none
COc1cc(Nc2nc(Nc3ccccn3)ncc2C)cc(OC)c1OC	ULK1 primary 51
CC1=C(C(=O)O)N2C(=O)[C@@H](NC(=O)C(N)c3ccc(O)cc3)[C@H]2SC1 (stereo partly specified)	none (no result: ASK1 inh)
O=C1CCCN1CCn1cnc2c(NCCN3CCOCC3)nc(NC3CCN(Cc4ccccc4)CC3)nc21	none
OCCNc1nc(-c2ccccc2)nc2c1ncn2C1CCCCC1	none
O=C(Nc1ccccc1)c1csc(-c2ccc(N3CCOCC3)nc2)n1	none
Cc1[nH]ncc1-c1ccc2nc(C3COc4ccc(F)cc4C3)oc2c1 (stereo unspecified)	none
CN(C)CCNC(=O)c1ccccc1Nc1ccnc(Nc2ccc(N3CCOCC3)cc2)c1	none
CCCNc1nc(-c2cccc(C(C)=O)c2)nc2c1ncn2C(C)C	none
CCN(CC)c1nc(NCCO)nc(NCc2cccnc2)n1	none
Fc1cc(-c2nc(Nc3ccc(CN4CCCCC4)cc3)ncc2F)cc(N2CCOCC2)c1	ULK1 primary 44
COc1cc(Nc2ccc(-n3cc(CC(=O)NC4CCN(Cc5ccccc5)CC4)c4ccccc43)nn2)cc(OC)c1OC	none
Cc1cc(NCCO)nc(Nc2ccccn2)n1	none
CC(C)n1c(N2CCCC2CO)nc2c(NCc3cccc(C(F)(F)F)c3)ncnc21 (stereo unspecified)	none
COc1ccc(CCNc2nc(-c3cccc(C(C)=O)c3)nc3c2ncn3Cc2ccc(C(F)(F)F)cc2)cc1	none
COc1cc(Nc2cc(C)nc(Nc3cccnc3)n2)cc(OC)c1OC	ULK1 primary 45
c1ccc(Nc2nc(NC3CC3)c3[nH]cnc3n2)nc1	none
Cn1nnc(-c2ccc(Nc3nccc(-c4ccc5nc(C6CC6)[nH]c(=O)c5c4)n3)cc2)n1	ULK1 primary 44.4
CC(C)n1cnc2c(Nc3ccccc3)nc(Nc3cccnc3)nc21	ULK1 primary 52
O=C1CCCN1CCCNc1nc(N2CCN(c3ccccn3)CC2)nc2c1ncn2Cc1ccc(C(F)(F)F)cc1	none
FC(F)(F)c1cccc(CNc2ccnc(NCCN3CCOCC3)n2)c1	none
Cc1cnc(NCc2cccnc2)nc1Nc1ccccc1	none
Nc1cccc(-c2nc3ccc(C(=O)NCc4cccnc4)cc3s2)c1	none
Cc1cc(NCCOc2ccccc2)nc(-c2csc3ccccc23)n1	none
COc1cccc(OCc2nc3ccc(-c4ccnc(N)n4)cc3[nH]2)c1	ULK1 primary 62
Nc1ccc(O)c(C(=O)O)c1	ULK1 primary 55 (no result: ASK1 inh)
Cc1cncc2cccc(NC3CCCNC3)c12 (stereo unspecified)	ULK1 primary 72
CC(C)N(CCNC(=O)Cc1cn(-c2ccc(Nc3cnccn3)nn2)c2ccccc12)C(C)C	none
OCCNc1cc(Nc2cnccn2)ncn1	none
c1ccc(CN2CCC(Nc3nc(NCCN4CCOCC4)nc4c3ncn4C3CCCCC3)CC2)cc1	none
c1cncc(Nc2nc(NC3CC3)c3[nH]cnc3n2)c1	ULK1 primary 60
Nc1nccc(-c2ccc3nc(C4COc5ccccc5C4)[nH]c(=O)c3c2)n1 (stereo unspecified)	none
O=C(Cc1ccccc1)Nc1cnn(-c2cccc(C(=O)NC3CCCN(c4ncccn4)C3)c2)c1 (stereo unspecified)	none
O=C(NCc1cccnc1)c1ccc2nc(-c3ccccc3)sc2c1	none
N#Cc1cc(-c2ccnc(Nc3cccc(CN4CCCCC4)c3)n2)cc(N2CCOCC2)c1	ULK1 primary 79
CN1CCN(c2ccc(-c3nc(NCCOc4ccccc4)c4ncn(Cc5ccc(C(F)(F)F)cc5)c4n3)cc2)CC1	none
O=C(NC1CCN(Cc2ccccc2)CC1)c1ccc2nc(N3CCCC3CO)sc2c1 (stereo unspecified)	none
COc1cc(Nc2ncc(C)c(Nc3cc(OC)c(OC)c(OC)c3)n2)cc(OC)c1OC	none
Fc1ccc(-c2n[nH]c3ccc(-c4ncn[nH]4)cc23)cc1	ULK1 primary 71
N#Cc1ccc(Nc2nccc(-c3cncc(N4CCOCC4)c3)n2)cc1	none
O=C(Nc1ccc2[nH]ncc2c1)C(O)c1ccc(Cl)cc1 (stereo unspecified)	none
COc1cc(Nc2nc(NCCCN3CCCC3=O)c3[nH]cnc3n2)cc(OC)c1OC	ULK1 primary 74.3
c1cc(Nc2cc(Nc3ccc4c(c3)OCO4)ncn2)ncn1	ULK1 primary 60
N[C@H]1CC[C@@H](C(=O)Nc2ccc3[nH]ncc3c2)C1	ULK1 primary 72
CC(N)(Cc1ccc(O)c(O)c1)C(=O)O (stereo unspecified)	ULK1 primary 85 (no result: ASK1 inh)
O=C(c1ccco1)N1CCN(c2ccc3cccc(OCc4ccccc4)c3n2)CC1	none (no result: ASK1 inh)
CCCNC(=O)c1ccnc(NCCCN2CCCC2=O)c1	ULK1 primary 60.5
O=C1CCCN1CCn1cnc2c(Nc3ccc(N4CCOCC4)cc3)nc(-c3ccc(N4CCOCC4)nc3)nc21	none
N#Cc1cc(-c2ccnc(Nc3cccc(NC(=O)N4CCCC4)c3)n2)ccc1N1CCCC1	ULK1 primary 67.2
Cc1cncc2cccc(NC3CCN(C(=O)[C@H](C)O)CC3)c12	none
COc1ccc(OC)c(C2Nc3ccc(C(=O)O)cc3C3C=CCC32)c1 (stereo unspecified)	none (no result: ASK1 inh)
O=C(Nc1ccc(N2CCOCC2)cc1)c1ccnc(NCCN2CCOCC2)c1	ULK1 primary 47
Fc1cc(-c2ccnc(Nc3cccc(CN4CCOCC4)c3)n2)cc(N2CCOCC2)c1	none
NC(=O)c1ccccc1Nc1nc(Nc2ccc(N3CCOCC3)c(F)c2)ncc1Cl	ULK1 primary 72
CNC(=O)c1ccccc1Nc1nc(Nc2ccc(N3CCOCC3)c(Cl)c2)ncc1Cl	ULK1 primary 58
CCC(=O)c1c(O)cc(O)cc1O	ULK1 primary 62 (no result: ASK1 inh)
COc1cccc2c1OCC(c1nc3ccc(-c4ccnc(N)n4)cc3[nH]1)C2 (stereo unspecified)	none
O=C(c1ccc(Nc2nccc(-c3ccc4nc(C5CC5)[nH]c(=O)c4c3)n2)cc1)N1CCCC1	ULK1 primary 84.1
O=C1CCCN1CCCNc1nc(Nc2ncccn2)nc2nc[nH]c12	none
Cc1cncc2cccc(N3CCN(C(=O)[C@H](C)O)CC3)c12	none
COc1ccc(-c2cccc(C(=O)Nc3ccccc3)n2)cc1	none
Fc1cc(-c2nc(Nc3cccc(CN4CCCC4)c3)ncc2F)cc(N2CCOCC2)c1	ULK1 primary 70

Source: PubChem BioAssay
